Molecules are shown by their SMILES. Inconclusive results are not listed. Active and inactive are the calls of the source. Calls follow the shape of the dose curve; as a rule, active = well fitted curve in the direction sought with a large enough effect; inconclusive = small, poorly fitted or top-dose-only effect, or another doubt; inactive = no such curve, though single readings can be large; an effect the other way counts as inactive or inconclusive.

These results are taken from PubChem BioAssay (NCATS).

The target in test [1] is Aldehyde dehydrogenase, mitochondrial (Homo sapiens) (UniProt P05091). The experiment in a line: qHTS for Inhibitors of the Aldehyde Dehydrogenase Family (ALDH2) Primary screen (AID 2061308; also: nearly all actives have a fitted effect of over 55% in size; also: potency is read from the fitted curve at half-maximal effect). (Quantitative high-throughput screening tests each substance at several concentrations.)
For test [2], the target named is Retinal dehydrogenase 2 (Homo sapiens) (UniProt O94788). The experiment in a line: qHTS for Inhibitors of the Aldehyde Dehydrogenase Family (ALDH1A2) Confirmation screens (AID 2061314). Also: potency is read from the fitted curve at half-maximal effect; nearly all actives have a fitted effect of over 65% in size.
The target of test [3] is Aldehyde dehydrogenase 1A1 (Homo sapiens) (UniProt P00352). The experiment in a line: qHTS for Inhibitors of the Aldehyde Dehydrogenase Family (ALDH1A1) Confirmatory screens (AID 2061316). Also: potency is read from the fitted curve at half-maximal effect; nearly all actives have a fitted effect of over 65% in size.
In test [4] the target is Retinaldehyde dehydrogenase 3 (Homo sapiens) (UniProt P47895). The experiment in a line: qHTS for Inhibitors of the Aldehyde Dehydrogenase Family (ALDH1A3) Primary screen (AID 2061315).

On to `c1ccc(CNc2ccc(N3CCOCC3)cc2)cc1`, for which the Potency result in test [1] is “inactive”. In addition, the Potency in test [2] is 12.7 µM (active); in test [3] it was 7.98 µM (active).
Turning to `N#Cc1c(-c2cccc([N+](=O)[O-])c2)no[n+]1[O-]`, the Potency was 7.94 µM (active) in test [1], 5.04 µM (active) in test [2] and 12.7 µM (active) in test [3]. Also, the Potency entry in test [4] was “inactive”.
In the case of `Fc1ccc(Nc2nc(-c3ccnc(C(F)(F)F)c3)nc3ccccc23)cc1F`, the Potency entry in test [1] and in test [4] was “inactive” throughout.
For the compound `COc1ccccc1C1N=C(Nc2nc3ccccc3o2)NC2=C1C(=O)CCC2` (centres undefined), the Potency result in test [1] and in test [4] was “inactive” each time.
In the case of `COc1cccc(NC(=S)N2CCN(c3cc(C(F)(F)F)cc(C(F)(F)F)c3)CC2)n1`, the Potency result in test [1] and in test [4] was “inactive” each time.
For `Cc1ccnc(NC(=S)N2CC[C@@H](Nc3cccc(C(F)(F)F)c3)C2)c1`, the Potency result in test [1] and in test [4] was “inactive” each time.
For `CC(=O)Nc1ncc(S(=O)(=O)Nc2cnccc2C(=O)Nc2nc(-c3ccccc3)cs2)s1`, the Potency entry in test [1] and in test [4] was “inactive” each time. The Potency was 10.1 µM (active) in test [2] and 20.1 µM (active) in test [3].
With `Cc1cc(C(=O)Nc2ccc(NC(=O)Cc3ccc(Cl)c(Cl)c3)cc2)no1`, the Potency result in test [1] and in test [4] was “inactive” in each case.
`CC(=O)NS(=O)(=O)c1ccc(NC(=O)c2cc(-c3ccc(C)c(C)c3)nc3ccccc23)cc1`: the Potency result in test [1] and in test [4] was “inactive” throughout.
For `CCCN1CCN(c2cccc(Nc3nn4c(=O)c5ccccc5nc4s3)c2)CC1`, the Potency result in test [1] and in test [4] was “inactive” throughout.
For the compound `CC(C)Oc1ccc(C(=O)Nc2ccc(-c3nc4ccccc4[nH]3)cc2)cc1`, the Potency result in test [1] and in test [4] was “inactive” throughout.
As for `FC(F)(F)c1ccccc1-c1nc(NCc2cccc(Cl)c2)c2ccccc2n1`, the Potency entry in test [1] and in test [4] was “inactive” in each case.
As to `O=S(=O)(c1ccc2c(c1)OCCO2)N1CCN(S(=O)(=O)c2cc(F)c(F)cc2F)CC1`, the Potency result in test [1] and in test [4] was “inactive” in each case.
On to `c1cncc(CNc2ncnc3ccc(-c4ccco4)cc23)c1`, for which the Potency entry in test [1] and in test [4] was “inactive” in each case.
`O=c1c2ccccc2nc2sc(NCc3ccc(Cc4ccccc4)cc3)nn12`: the Potency result in test [1] and in test [4] was “inactive” in each case.
As for `Cc1cc(C)n2ncc(C(=O)Nc3ccc4c(c3)OCCO4)c2n1`, the Potency result in test [1] and in test [4] was “inactive” throughout.
Turning to `O=C(COc1ccc(F)cc1)NCCc1nc2ccccc2[nH]1`, the Potency result in test [1] and in test [4] was “inactive” each time.
Consider `CC1(C)CC(=O)C2=C(C1)NC(Nc1nc3ccccc3o1)=NC21CCCCC1`, for which the Potency result in test [1] and in test [4] was “inactive” in each case.
For the compound `CCOc1ccc(CCNC(=O)c2cc3sccc3n2C)cc1OCC`, the Potency result in test [1] and in test [4] was “inactive” each time.
In the case of `O=C(Nc1nc(-c2ccccc2)cs1)c1ccncc1NS(=O)(=O)c1ccc(N2CCCC2=O)cc1`, the Potency result in test [1] and in test [4] was “inactive” in each case.
For the compound `O=c1c2ccccc2nc(-c2ccccc2O)n1Cc1ccccc1`, the Potency entry in test [1] and in test [4] was “inactive” each time.
Turning to `C=C1C(=O)OC2/C=C(/C)C3=CC(=O)C(C)(CC(OC(=O)/C(C)=C/COC(C)=O)C12)O3` (centres undefined), the Potency entry in test [1] and in test [4] was “inactive” each time.
On to `COc1cccc(C2c3c(ncn(-c4cccc(OC)c4)c3=N)Oc3ccc4ccccc4c32)c1` (centres undefined), for which the Potency result in test [1] and in test [4] was “inactive” each time.
Take `C=C1C(=O)O[C@@H]2[C@H]1CC[C@H](C)[C@]1(CCC(=O)O1)C2(C)O` (some centres undefined): the Potency result in test [1] and in test [4] was “inactive” in each case.
For the compound `CNc1oc(-c2ccc(Cl)c(Cl)c2)nc1C#N`, the Potency entry in test [1] and in test [4] was “inactive” each time.
In the case of `Cc1nc(N2CCOCC2)c2nc(-c3ccccc3)n(CC3CCN(C)CC3)c2n1`, the Potency result in test [1] and in test [4] was “inactive” throughout.
For the compound `Nc1cc(NC(=O)Nc2nnc(-c3ccncc3)s2)ccc1Cl`, the Potency result in test [1] and in test [4] was “inactive” throughout.
As for `Cc1ccc(S(=O)(=O)N2CCN(c3nc(C#N)nc4ccccc34)CC2)cc1`, the Potency result in test [1] and in test [4] was “inactive” in each case.
`Brc1cnc2nc(SCc3ccccc3)[nH]c2c1`: the Potency entry in test [1] and in test [4] was “inactive” throughout.
For `CC(=O)c1ccc(N2CCN(S(=O)(=O)c3ccc4c(c3)CCC(=O)N4)CC2)cc1`, the Potency result in test [1] and in test [4] was “inactive” in each case.
With `COc1cccc(C2N=C(Nc3nc4ccccc4o3)NC3=C2C(=O)CCC3)c1` (centres undefined), the Potency result in test [1] and in test [4] was “inactive” each time.
Consider `CC(=O)O[C@@H]1C=C2[C@H](CC[C@@]3(C)[C@@]2(O)CC[C@H]2Cc4c([nH]c5ccccc45)[C@@]23C)O[C@@H]1C(C)(C)O`, for which the Potency entry in test [1] and in test [4] was “inactive” each time.
For `CCc1nn2c(=O)cc(NC3CNC3)nc2s1`, the Potency result in test [1] and in test [4] was “inactive” in each case.
As for `Cc1ccc(OCCn2c(CCNC(=O)c3ccc(C#N)cc3)nc3ccccc32)cc1`, the Potency entry in test [1] and in test [4] was “inactive” throughout.
Take `O=S(=O)(NCC1CN(S(=O)(=O)c2ccc3c(c2)OCCO3)C1)c1c(F)cccc1F`: the Potency entry in test [1] and in test [4] was “inactive” each time.
In the case of `C=C1[C@@H](C)[C@H]2[C@H](Cc3c[nH]c4ccccc34)NC(=O)[C@]23C(=O)/C=C/C(=O)[C@H](O)/C(C)=C\[C@@H](C)C/C=C/[C@H]3[C@@H]1O`, the Potency in test [1] is 11.2 µM (active). The Potency result in test [4] was “inactive”.
For `C=C(C)C(=O)O[C@H]1/C(C=O)=C\CC/C(CO)=C/[C@H]2OC(=O)C(=C)[C@@H]2[C@@H]1OC` the same measures were “inactive” and “inactive”.
As for `COCCN(CCOC)c1nc(C)nc2c1nc(-c1ccccc1)n2CC1CCN(C)CC1`, the Potency entry in test [1] and in test [4] was “inactive” in each case.
Regarding `Cc1ccc(S(=O)(=O)Nc2ccc(OC(F)(F)F)cc2C(=O)Nc2nc(-c3ccccc3)cs2)cc1`, the Potency result in test [1] and in test [4] was “inactive” in each case.
Regarding `CCCn1c(-c2ccc(F)cc2)nc2c(N3CCN(C)CC3)nc(C)nc21`, the Potency entry in test [1] and in test [4] was “inactive” in each case.
As to `CC1=CC(=O)C2C(C)(C)CCCC2(C)C12CCC1(COC(=O)C1)O2` (centres undefined), the Potency entry in test [1] and in test [4] was “inactive” throughout.
As to `Fc1cnc(-c2ccccc2C(F)F)nc1NCc1ccc(-c2cccnc2)cc1`, the Potency result in test [1] and in test [4] was “inactive” in each case.
